The campaign covered roughly 310,000 compounds. About 14,000 (4.5%) showed an effect of 50% or more. Effects have a minus sign here. This is one part of a sample in which strong results are shown more often than they occur.
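Also: peak tail current of the secondary pulse compared with the same well before compound.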

The target in this assay is human ether-à-go-go-related gene (hERG) potassium channel (human, UniProt Q12809). Kind of assay: primary screen, population patch clamp on CHO cells stably expressing hERG; higher = less effect of the substance. Here is the method: Briefly, Chinese hamster ovary (CHO) cells stably expressing the hERG channel were dislodged from tissue culture flasks and dispensed into PPC plates. […] During the recording, background leak currents were estimated by a 100 ms step to -80 mV from an initial holding potential of -70 mV and subtracted from the subsequent current measurement. The campaign was conducted in two phases using slight differences in recording protocol. In the first phase, the initial voltage pulse used a 100 ms step to -30 mV from a holding potential of -70 mV, a 2 s conditioning step to +25 mV, and a 2 s test step to -30 mV. During the second phase of the screen, the potential during the conditioning step was raised to +45 mV. In both phases of the campaign, a secondary voltage pulse was applied using the same parameters as the second phase initial pulse. The initial and secondary pulses were applied in the absence of compound, and upon application of 1 μM and 10 μM test concentrations. […]
Sequence of human ether-à-go-go-related gene (hERG) potassium channel (Q12809 whole entry, looked up): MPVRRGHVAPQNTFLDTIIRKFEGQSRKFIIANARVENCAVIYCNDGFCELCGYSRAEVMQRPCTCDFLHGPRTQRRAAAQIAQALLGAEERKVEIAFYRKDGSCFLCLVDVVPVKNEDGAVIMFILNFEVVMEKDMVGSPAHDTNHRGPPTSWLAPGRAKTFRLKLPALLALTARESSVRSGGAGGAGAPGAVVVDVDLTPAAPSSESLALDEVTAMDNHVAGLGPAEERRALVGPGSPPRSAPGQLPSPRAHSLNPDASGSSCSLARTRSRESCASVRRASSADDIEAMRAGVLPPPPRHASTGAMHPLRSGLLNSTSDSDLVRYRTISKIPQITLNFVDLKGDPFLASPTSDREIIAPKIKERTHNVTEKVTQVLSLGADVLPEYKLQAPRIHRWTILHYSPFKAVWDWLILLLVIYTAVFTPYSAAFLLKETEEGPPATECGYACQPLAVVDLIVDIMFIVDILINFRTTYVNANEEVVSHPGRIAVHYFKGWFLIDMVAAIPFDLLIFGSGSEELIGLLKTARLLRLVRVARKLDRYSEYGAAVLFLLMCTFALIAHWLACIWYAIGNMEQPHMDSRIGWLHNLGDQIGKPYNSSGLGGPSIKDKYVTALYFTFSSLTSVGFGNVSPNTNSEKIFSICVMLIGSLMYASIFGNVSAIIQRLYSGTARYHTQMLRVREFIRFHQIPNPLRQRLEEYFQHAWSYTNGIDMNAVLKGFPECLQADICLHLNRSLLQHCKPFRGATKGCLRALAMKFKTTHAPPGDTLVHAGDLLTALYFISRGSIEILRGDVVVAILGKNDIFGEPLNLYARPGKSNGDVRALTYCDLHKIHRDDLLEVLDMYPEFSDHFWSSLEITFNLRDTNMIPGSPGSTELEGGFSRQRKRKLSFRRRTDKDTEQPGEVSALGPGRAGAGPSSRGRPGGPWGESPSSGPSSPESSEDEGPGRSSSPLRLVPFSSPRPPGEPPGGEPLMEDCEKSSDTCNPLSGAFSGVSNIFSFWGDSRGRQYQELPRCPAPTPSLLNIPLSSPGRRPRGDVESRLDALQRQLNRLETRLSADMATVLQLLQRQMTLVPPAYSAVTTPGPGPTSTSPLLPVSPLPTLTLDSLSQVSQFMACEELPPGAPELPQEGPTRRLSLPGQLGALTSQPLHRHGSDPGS
On to `COC(=O)c1[nH]c2ccc(C)cc2c1NC(=O)CN1CCC(C)CC1`, for which the “hERG current change (%, negative = inhibition) at 10uM” value turned out to be -8.97%. Regarding `CC(C)c1ccc(NC(=O)NCc2ccc3c(c2)OCO3)cc1`, the “hERG current change (%, negative = inhibition) at 10uM” value is given as 13.4%. As for `Cc1cccnc1NC1=NCC(C)S1` (stereo not shown), the “hERG current change (%, negative = inhibition) at 10uM” value was found to be 3.1%. For `CCN1C(=O)C(CC(=O)Nc2ccc(OC)cc2)N(Cc2cccnc2)C1=S` (stereo not shown) the value was -2.39%; for `O=[N+]([O-])c1ccc(N/N=C/c2cccc(O)c2O)c(S(=O)(=O)N2CCOCC2)c1`, -5.8%. Consider `COc1ccc(C(=O)OCn2nnc3ccccc3c2=O)cc1[N+](=O)[O-]`, for which the “hERG current change (%, negative = inhibition) at 10uM” value is recorded as 13.6%.

For `Cc1nc2c(c(C)nn2-c2ccccc2)c(C)c1CCC(=O)Nc1ccc(CN2CCCC2)cc1`, the “hERG current change (%, negative = inhibition) at 10uM” value is recorded as -61%. Next, `Cc1cc(C)c[n+](CC(=O)c2ccc(C)c([N+](=O)[O-])c2)c1.[Br-]`: -13.2%; `CCc1ccc(NC(=O)CN2CCC(C(=O)c3ccc(OC)cc3)CC2)cc1`: -62.8%.

On to `COCCCNc1nc2c(c(=O)[nH]c(=O)n2C)n1CC(O)COc1ccccc1C` (stereo not shown), for which the “hERG current change (%, negative = inhibition) at 10uM” value came out at -7.62%.

As to `COC(=O)c1ccccc1NC(=O)NC1CCN(Cc2ccccc2)CC1`, the “hERG current change (%, negative = inhibition) at 10uM” value is recorded as -31.1%.

Turning to `O=S(=O)(c1ccc(Oc2ccc(S(=O)(=O)N3CCOCC3)cc2)cc1)N1CCOCC1`, the “hERG current change (%, negative = inhibition) at 10uM” value is on record as 9.29%. For `CC(=O)N/C(=C\c1ccccc1)C(=O)OCc1ccc(C)cc1` the value was -19.9%; for `N#C/C(=C(/O)COC(=O)c1cccnc1Cl)c1nc2ccccc2[nH]1`, 25.6%. `CCOC(=O)c1cc(C(=O)Nc2sc3c(c2C#N)CCCC3)nn1C`: the “hERG current change (%, negative = inhibition) at 10uM” value came out at 12.4%. With `CCn1c(CNC(=O)c2ccco2)nnc1SCC(=O)Nc1cc(F)ccc1C`, the “hERG current change (%, negative = inhibition) at 10uM” value is recorded as -0.0602%.

As for `CCOC(=O)c1cc2sc(C)cc2n1CC(=O)N1CCN(C(=O)c2ccco2)CC1`, the “hERG current change (%, negative = inhibition) at 10uM” value is listed as -8.61%. On to `COc1cc(SC)ccc1C(=O)N1CCN(S(=O)(=O)/C=C/c2ccccc2)CC1`, for which the “hERG current change (%, negative = inhibition) at 10uM” value is listed as -56.5%. With `CCN(Cc1ccccc1)S(=O)(=O)c1ccc(C(=O)N(CCCN(C)C)c2nc3cc(OC)ccc3s2)cc1.Cl`, the “hERG current change (%, negative = inhibition) at 10uM” value is listed as -58.3%. On to `O=[N+]([O-])c1ccccc1OCCCCN1CCCCC1`, for which the “hERG current change (%, negative = inhibition) at 10uM” value came to -32.2%. Turning to `COc1ccc(CCC(=O)Nc2cccc(Cl)c2)cc1`, the “hERG current change (%, negative = inhibition) at 10uM” value is -1.25%. For `O=C(NCc1cccnc1)c1ccccc1NS(=O)(=O)c1ccc(F)cc1F` the value was 9.6%. As to `CCOC(=O)C(NC(=O)C1CCCN1C(=O)OCc1ccccc1)C(=O)OCC` (stereo not shown), the “hERG current change (%, negative = inhibition) at 10uM” value is listed as -0.938%.

`COc1ccccc1OCCCCN1CCCCC1`: the “hERG current change (%, negative = inhibition) at 10uM” value was -1.89%. Take `CC1CCCC(C)N1CC(O)COc1ccc(Cl)cc1` (stereo not shown): the “hERG current change (%, negative = inhibition) at 10uM” value is on record as -65%.

On to `CSc1ccccc1NC(=O)COC(=O)Cn1cc(C(F)(F)F)ccc1=O`, for which the “hERG current change (%, negative = inhibition) at 10uM” value is 4.23%. Next, `CN(CCOc1ccc(Cl)cc1)C(=O)Cc1ccc(S(=O)(=O)N2CCOCC2)s1`: -73.1%.

On to `NC(=O)c1ccc(NC(=O)COC(=O)CNC(=O)c2sc3ccccc3c2Cl)cc1`, for which the “hERG current change (%, negative = inhibition) at 10uM” value was -12.8%. `COc1ccc(/C=N/N=C/c2c[nH]c(=O)c(C#N)c2Nc2ccccc2)cc1`: the “hERG current change (%, negative = inhibition) at 10uM” value was 5.81%. For `O=[N+]([O-])c1cc([N+](=O)[O-])c(N2CCCCCC2)cc1NCCO` the value was -13.4%; for `CC(NC(=O)C1CCC1)c1ccc2c(c1)OCO2` (stereo not shown), -5.51%.

Take `CN(CC1CCCN(CCc2ccc(Cl)cc2)C1)C(=O)c1ccc2nc[nH]c2c1` (stereo not shown): the “hERG current change (%, negative = inhibition) at 10uM” value was -34.1%. For `N#Cc1nc(-c2ccco2)oc1N1CCN(C(c2ccccc2)c2ccccc2)CC1`, the “hERG current change (%, negative = inhibition) at 10uM” value is on record as -0.82%. Take `C/C(=N\NC(=O)c1cccc(S(=O)(=O)N2CCOCC2)c1)c1ccc(C)cc1`: the “hERG current change (%, negative = inhibition) at 10uM” value was -3.88%. For `COc1ccc(-c2nc(C#N)c(N3CCN(C(=O)c4ccco4)CC3)o2)cc1OC` the value was 0.504%; for `CCOC(=O)/C(C#N)=N/Nc1c(S(=O)(=O)Cc2ccco2)csc1C(=O)OC`, 11.4%; for `CC(C)[C@@H](C(=O)NC1CC1)N1C(=O)N2CCc3c([nH]c4ccccc34)[C@@]2(C)C1=O`, -6.45%. For `O=C(COc1ncnc2ccccc12)NCCc1ccc(F)cc1` the value was -6.11%; for `COc1ccc(/C(O)=C2/C(=O)C(=O)N(CCCN3CCOCC3)C2c2ccc(C(C)C)cc2)cc1` (stereo not shown), 24.6%.

For `COc1ccc(C(=O)/C=C/c2cccs2)c(OC(=O)c2cccc([N+](=O)[O-])c2)c1`, the “hERG current change (%, negative = inhibition) at 10uM” value is reported as 5.34%.

Regarding `COc1cc(CC(=O)Nc2nc(C)cs2)cc(OC)c1OC`, the “hERG current change (%, negative = inhibition) at 10uM” value is reported as 5.84%.

In the case of `N#C/C(=C\c1c(N2CCC(C(N)=O)CC2)nc2ccccn2c1=O)C(=O)NC1CCCCC1`, the “hERG current change (%, negative = inhibition) at 10uM” value is recorded as 20.9%. For `COc1ccc(/C=C/C(=O)N(C)c2ccccc2C(=O)O)cc1` the value was -4.18%; for `CC(=O)c1ccc(N2CCN(C(=O)c3ccc4ccccc4n3)CC2)cc1`, -43.1%. On to `OC1(c2cccs2)CN(c2ccc(Cl)cc2)C2=[N+]1CCCS2.[Br-]` (stereo not shown), for which the “hERG current change (%, negative = inhibition) at 10uM” value is listed as -73.6%. For `CCOC(=O)C1CCCN(S(=O)(=O)c2ccc(Br)c(OC)c2)C1` (stereo not shown) the value was -14.3%; for `COc1ccc(Cl)cc1N(CC(=O)NCC(C)C)S(=O)(=O)c1ccc(C)c([N+](=O)[O-])c1`, 8.34%. Turning to `O=C(O)C(=O)O.O=[N+]([O-])c1cccc(CN2CCN(Cc3ccc(Cl)cc3)CC2)c1`, the “hERG current change (%, negative = inhibition) at 10uM” value is -70.8%.

In the case of `CC1(C)CC(=O)c2sc(N3CCCCC3)nc2C1`, the “hERG current change (%, negative = inhibition) at 10uM” value is on record as -2.83%.

Turning to `CC1(C)Cc2c(C#N)c(NCCCO)nc(-c3ccccc3)c2CO1`, the “hERG current change (%, negative = inhibition) at 10uM” value was -56%. With `CCOC(=O)N1CCN(CCC(=O)Nc2cccc(C)c2)CC1.Cl`, the “hERG current change (%, negative = inhibition) at 10uM” value came to 1.45%.

Turning to `Cc1cccc(CC(=O)N2CCN=C2SCc2ccc([N+](=O)[O-])cc2)c1`, the “hERG current change (%, negative = inhibition) at 10uM” value is on record as -11.8%. `CCOC(=O)CSc1nc2ccccc2c(=O)n1CCN1CCOCC1`: the “hERG current change (%, negative = inhibition) at 10uM” value is reported as -50.3%.

Regarding `CCN1CCCC(OC(=O)c2cc(-c3ccc(C)cc3)nc3ccccc23)C1.Cl` (stereo not shown), the “hERG current change (%, negative = inhibition) at 10uM” value amounted to -8.97%.

In the case of `O=C(Nc1cccnc1)c1cccc(S(=O)(=O)N2CCOCC2)c1`, the “hERG current change (%, negative = inhibition) at 10uM” value was 4.06%. Next, `COc1ccc(OC)c(CN2CCN(Cc3cc(OC)c(OC)c(OC)c3)CC2)c1`: 9.45%; `CS(=O)(=O)c1ccc2nc(NC(=O)c3cc(-c4ccccc4)nn3-c3ccccc3)sc2c1`: 8.38%; `Cc1ccc(S(=O)(=O)N(CCCO)Cc2cc3c(C)ccc(C)c3[nH]c2=O)cc1`: -45.9%. Next, `Cc1csc(NC(=O)CSc2nccn2Cc2ccco2)n1`: 4.55%; `CCNc1nc(NCC)nc(N/N=C/c2ccc([N+](=O)[O-])o2)n1`: -50.8%. With `CN(C(=O)c1ccc(NC(=O)Cc2ccc(NC(=O)C3CCN(C(=O)C4CCCC4)CC3)cc2)cc1)C1CC1`, the “hERG current change (%, negative = inhibition) at 10uM” value is 22.8%.

Take `O=C(c1cc(-c2ccncc2)nc2ccccc12)N1CCN(c2ccccn2)CC1`: the “hERG current change (%, negative = inhibition) at 10uM” value was -63.5%. Next, `FC(F)(F)c1cc(Sc2ccccc2)nc(-c2ccccn2)n1`: -19.3%. In the case of `COc1ccc(NS(=O)(=O)c2cccc(NC(=O)C3=NN(c4ccccc4)C(=O)CC3)c2)cc1`, the “hERG current change (%, negative = inhibition) at 10uM” value is on record as -35.1%.

For the molecule `COc1ccc(Cl)cc1NC(=O)CN1CCC(NC(=O)C2CC2)CC1`, the “hERG current change (%, negative = inhibition) at 10uM” value is on record as -52%.

In the case of `N#Cc1ccc(-c2ccc(F)cc2)nc1SCC(=O)Nc1sc2c(c1C#N)CCC2`, the “hERG current change (%, negative = inhibition) at 10uM” value is recorded as 4.57%. Next, `CCCNC(=O)C1(CC2CC(c3ccccc3)=NO2)CCN(C(=O)C2(C)CC2)CC1` (stereo not shown): -17%; `COc1cccc(C(=O)NCCN2CCN(c3ccc(Cl)cc3)CC2)c1`: -49.8%. With `CN1CCN(C(c2ccc(Cl)cc2)c2cc(Cl)c3cccnc3c2O)CC1` (stereo not shown), the “hERG current change (%, negative = inhibition) at 10uM” value was 7.12%.

`Cc1ccc(-c2csc3nnc(SCC(=O)Nc4nsc(-c5ccccc5)n4)n23)cc1`: the “hERG current change (%, negative = inhibition) at 10uM” value is on record as -62.9%. For `O=C(NC(=S)Nc1cccc(F)c1)c1cccc([N+](=O)[O-])c1` the value was 20.6%.

Turning to `CCN(CC)c1ccc(N=Cc2c(O)[nH]c(=O)[nH]c2=O)cc1`, the “hERG current change (%, negative = inhibition) at 10uM” value is on record as -1.25%. Consider `COc1ccc(-c2ccc(CNCCCN3CCOCC3)o2)cc1Cl.Cl`, for which the “hERG current change (%, negative = inhibition) at 10uM” value is given as 6.83%. Next, `Cc1cc(OC(C)C(=O)N(Cc2ccco2)C2CCS(=O)(=O)C2)cc(C)c1Cl` (stereo not shown): -1.99%. In the case of `CCOC(=O)C1CCN(C(c2ccccn2)c2c(C)[nH]c3ccccc23)CC1` (stereo not shown), the “hERG current change (%, negative = inhibition) at 10uM” value is reported as -19.8%. Next, `O=C(O)CC1S/C(=N\N=C/c2ccccc2O)N(c2ccc(O)cc2)C1=O` (stereo not shown): 9.18%; `COc1ccc(-n2cnc3cc(C(=O)NC4CCCC4)ccc32)cc1`: -67.9%; `COc1ccc(OCC(=O)OCC(=O)N2CC(=O)Nc3ccccc32)cc1`: -3.16%. For `Nc1cc(=O)[nH]c(SCc2nnnn2-c2ccc(Cl)cc2)n1` the value was 4.04%; for `CCn1cc(CN2CCC(C(=O)Nc3cccc(-c4cccc(Cl)c4)c3)CC2)c(C)n1`, -78.9%; for `O=C(Nc1ccccc1)C1CCN(C(=O)c2ccc(Br)cc2)CC1`, -59.3%. As to `C/C(=N\NS(=O)(=O)c1ccc(C)c([N+](=O)[O-])c1)c1cc2ccccc2o1`, the “hERG current change (%, negative = inhibition) at 10uM” value is -9.98%.

The values are drawn from publication PMC4336329 (PLoS ONE, 2015).
